Assays:
Conditions in all cases: concentration: 1 μM, replicates: in singlicate; n = 1
[1] = test system: PIP5K1A
[2] = test system: PIP5K1C
[3] = test system: PIP5K2B
[4] = test system: T1, PIP5K2C
T1 construct: gene PIP4K2C

[5] = test system: T2, PKAC-alpha
T2 construct: gene PRKACA

[6] = test system: T3, PKAC-beta
T3 construct: gene PRKACB

[7] = test system: PKMYT1
[8] = test system: PKN1
[9] = test system: PKN2
[10] = test system: PLK1
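Note: KINOMEscan kinase panel screen.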

SMILES | %Inh [1] | %Inh [2] | %Inh [3] | %Inh [4] | %Inh [5] | %Inh [6] | %Inh [7] | %Inh [8] | %Inh [9] | %Inh [10]
O=C(Nc1ccccc1F)NC1CCN(c2ccnc(Nc3ccc(F)cc3)n2)CC1 [GSK1379800] | 1% | 47% | 12% | 23% | 0% | 0% | 7% | 0% | 0% | 0%
Cn1cc(-c2[nH]c3cc(NC(=O)[C@H](N)C4CCCCC4)cc4c3c2C=NNC4=O)cn1 | 33% | 52% | 82% | 41% | 70% | 63% | 2% | 88% | 90.5% | 0%
COc1cc(Nc2nccc(-c3c(-c4cccc(NC(=O)c5c(F)cccc5F)c4)nn4ncccc34)n2)cc(OC)c1OC [GSK327238] | 0% | 19% | 20% | 93.9% | 44% | 47% | 8% | 62% | 13% | 12%
CCc1ccc(-c2ccc3c(c2)-c2c(cnn2C)S(=O)(=O)N3C)cc1 | 0% | 24% | 0% | 77% | 0% | 12% | 30% | 2% | 0% | 0%
Cc1ccc(C(=O)Nc2ccc(Nc3ccnc4cc(-c5nccs5)ccc34)cc2O)cc1.Cl [GW494702] | 0% | 9% | 0% | 28% | 0% | 0% | 0% | 0% | 0% | 1%
c1ccc(-c2cnc3nccnn23)cc1 [AH20685] | 0% | 24% | 13% | 0% | 0% | 0% | 0% | 7% | 0% | 0%
CC(=O)Nc1nc2cnc(Nc3cc(NC(=O)c4cccc(C5(C#N)CC5)c4Cl)ccc3C)nc2s1 | 8% | 4% | 46% | 0% | 0% | 0% | 0% | 0% | 0% | 0%
CN1CCN(Cc2cccc(-c3ccc4c(Nc5ccc(Oc6ccccc6)cc5)ccnc4c3)c2)CC1 [GW578342] | 26% | 59% | 12% | 9% | 0% | 0% | 0% | 0% | 27% | 0%
O=C(NC1CCN(c2ccnc(Nc3ccc(F)cc3)n2)C1)c1cc2ccccc2s1 (centres unmarked) [GSK1379716] | 7% | 60% | 0% | 42% | 0% | 0% | 6% | 0% | 0% | 7%
CN1CCN(CCCNc2nccc(-c3c(-c4ccc(F)cc4)nn4cc(C(F)(F)F)ccc34)n2)CC1 [GW621581] | 0% | 11% | 0% | 0% | 0% | 9% | 0% | 12% | 0% | 0%
CC(C)(C)c1ccc2nccc(Nc3cccc(O)c3)c2c1 [GW856795] | 29% | 40% | 8% | 7% | 90.5% | 0% | 0% | 0% | 0% | 0%
COc1cccc(C(=O)Nc2cccc(Oc3ccc4nc(NC(=O)C5CC5)cn4n3)c2)c1 | 0% | 10% | 0% | 28% | 6% | 47% | 0% | 0% | 4% | 0%
Cc1ccc(C)c(NC(=O)NC2CCN(c3ccnc(Nc4ccc(F)cc4)n3)C2)c1 (centres unmarked) [GSK1379720] | 0% | 65% | 38% | 47% | 0% | 0% | 5% | 0% | 0% | 0%
Cn1cc(-c2ccc3c(c2)CCN3C(=O)Cc2cccc(F)c2)c2c(N)ncnc21 [GSK2603358] | 0% | 56% | 0% | 38% | 0% | 0% | 0% | 0% | 0% | 0%
Nc1ncnc2c1nc(-c1ccccc1)n2-c1ccccc1 [SKF-97293] | 13% | 0% | 19% | 0% | 7% | 17% | 18% | 20% | 4% | 68%
Cl.Cl.NCC(NC(=O)c1cc(-c2ccccc2)c(-c2ccnc3[nH]ccc23)s1)c1ccccc1 (centres unmarked) [GSK1321561] | 8% | 50% | 14% | 7% | 98.3% | 97% | 3% | 25% | 19% | 5%

SMILES | %Inh [1] | %Inh [2] | %Inh [3] | %Inh [4] | %Inh [5] | %Inh [6] | %Inh [7] | %Inh [8] | %Inh [9] | %Inh [10]
Clc1ccc(-c2nn3ncccc3c2-c2ccnc(Nc3ccc4c(c3)OCCO4)n2)cc1 [GW829116] | 17% | 0% | 0% | 43% | 24% | 0% | 2% | 0% | 0% | 0%
Cc1ccc(S(=O)(=O)Nc2ccc(Nc3nccc(Nc4cccc5[nH]ncc45)n3)cc2)cc1 [GSK581271] | 0% | 31% | 13% | 57% | 0% | 0% | 15% | 22% | 0% | 0%
NCCCC(NC(=O)c1cc(Br)c(-c2ccnc3[nH]ccc23)s1)c1ccccc1.O=C(O)C(F)(F)F.O=C(O)C(F)(F)F (centres unmarked) [GSK1287544] | 72% | 42% | 60% | 28% | 99.4% | 99.2% | 0% | 18% | 58% | 0%
COc1cccc(C2=C(Nc3ccc(Cl)c(C(=O)O)c3)C(=O)NC2=O)c1 [SB-390769] | 19% | 60% | 0% | 28% | 0% | 6% | 4% | 0% | 0% | 0%
O=C(O)C(F)(F)F.O=C(O)C(F)(F)F.O=c1[nH]ccc2nc(N[C@@H]3CCCNC3)nc(Nc3ccc(S(=O)(=O)N4CCOCC4)cc3)c12 [GSK2177277] | 72% | 76% | 94.4% | 89% | 82% | 86% | 0% | 85% | 96.1% | 38%
O=C(Nc1cccc(-c2nn3ccccc3c2-c2ccnc(Nc3cccc(F)c3)n2)c1)c1c(F)ccc(F)c1Cl [GSK357952] | 0% | 7% | 8% | 0% | 13% | 18% | 5% | 17% | 0% | 0%
C[C@@H]1CC[C@@H](C(=O)Nc2ccccc2)CN1c1cc(-c2ccc3c(N)n[nH]c3c2)nc(N)n1 [GSK2286062] | 0% | 18% | 3% | 4% | 0% | 0% | 16% | 0% | 0% | 0%
COC(=O)Nc1nc2ccc(Oc3ccc(NC(=O)Nc4cc(C(F)(F)F)ccc4F)cc3)cc2n1C.Cl [GW692089] | 74% | 61% | 22% | 41% | 0% | 0% | 0% | 0% | 11% | 0%
CCS(=O)(=O)c1ccc(OC)c(Nc2nccc(-c3c(-c4cccc(NC(=O)c5c(F)cccc5F)c4)nn4ncccc34)n2)c1 [GSK326180] | 0% | 8% | 0% | 40% | 0% | 0% | 0% | 0% | 0% | 0%
FC(F)(F)c1ccc(/C=C/c2cncnc2Nc2ccc3[nH]c(Cc4ccccc4)nc3c2)cc1 [GW709199] | 32% | 30% | 0% | 38% | 0% | 29% | 25% | 0% | 12% | 0%
Cl.c1ccc(-c2ccc3c(Nc4ccc5[nH]ccc5c4)ccnc3c2)nc1 [GW440138] | 50% | 66% | 8% | 65% | 0% | 0% | 0% | 0% | 0% | 0%
CN(C)Cc1ccc(-c2ccc3c(Nc4ccc(Oc5ccccn5)cc4)ccnc3c2)o1 [GW567148] | 33% | 18% | 0% | 49% | 0% | 0% | 0% | 0% | 0% | 0%
Oc1cc(Nc2ccnc3cc(I)ccc23)ccc1F [GW552771] | 8% | 13% | 0% | 30% | 0% | 0% | 0% | 19% | 0% | 0%
Nc1ncc(-c2ccc3nccc(-c4ccncc4)c3c2)cc1S(=O)(=O)N1CCOCC1 [GSK1627798] | 0% | 0% | 5% | 30% | 0% | 0% | 11% | 12% | 0% | 0%
Cc1ccc(C(=O)N2CC[C@@H](O)C2)cc1-n1c(C)cc(OCc2ccc(F)cc2F)c(Br)c1=O | 0% | 50% | 0% | 38% | 3% | 0% | 0% | 16% | 0% | 0%
O=C(Nc1n[nH]c2cc(-c3ccoc3)ccc12)C1CC1 [SB-738481] | 28% | 0% | 18% | 0% | 0% | 2% | 0% | 0% | 22% | 3%

— article PMC5540273 (PLoS ONE, 2017)
